Bioassay records from PubChem BioAssay.
An excerpt weighted towards active compounds, which were near 9.2% of everything screened.
NPC1 prom act: NPC1 promoter activation; Potency, µM (highest dose often 9.22 µM), without a hit: top-dose activation, actives largely listed as activators; Huh7 NPC1 promoter luciferase reporter, 24 h; hit rate 2.4% among 320,000; note: % of control where 0% means no effect; nearly all actives have a fitted effect of over 60% in size
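Stably transfected Huh7 (NPC1 promoter→luciferase), 1500 cells/well in Opti-MEM + 10% FBS, 2 h settle, then compound 24 h at 37 °C. Luminescence after 10 min with Amplite reagent.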
SMN2 splice up: increases expression of the SMN2 splice variant; HEK293 SMN2-luciferase splicing reporter, luminescence, 30-36 h; Potency, µM (doses to about 46.1 µM), for inactives: at the top dose activity change, positive = activation, usual class: activators; hit rate 2.8% among 210,000; note: % of control where 0% means no effect; nearly all actives have a fitted effect of over 55% in size
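HEK293 cells carry an SMN2 […]–luciferase reporter in which exon 7 inclusion puts luciferase in frame. Cells were plated 10-12 h before compound addition, then incubated 30-36 h at 37C. ONE-Glo luminescence was read; sodium butyrate at 4.5 mM final served as control.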
FLuc modulator: inhibits or activates purified firefly luciferase, miR-21 counter-screen. P08659. purified FLuc, Km substrates, luminescence inhibition. Potency, µM (highest dose often 57.5 µM), for inactives: at the highest dose activity change, negative = inhibition, hits mostly inhibitors. hit rate 6.9% among 360,000;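 note: plate controls were vehicle for no effect and reference inhibitor for full effect; nearly all actives have a fitted effect of over 55% in size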
Target sequence (P08659 whole entry, looked up): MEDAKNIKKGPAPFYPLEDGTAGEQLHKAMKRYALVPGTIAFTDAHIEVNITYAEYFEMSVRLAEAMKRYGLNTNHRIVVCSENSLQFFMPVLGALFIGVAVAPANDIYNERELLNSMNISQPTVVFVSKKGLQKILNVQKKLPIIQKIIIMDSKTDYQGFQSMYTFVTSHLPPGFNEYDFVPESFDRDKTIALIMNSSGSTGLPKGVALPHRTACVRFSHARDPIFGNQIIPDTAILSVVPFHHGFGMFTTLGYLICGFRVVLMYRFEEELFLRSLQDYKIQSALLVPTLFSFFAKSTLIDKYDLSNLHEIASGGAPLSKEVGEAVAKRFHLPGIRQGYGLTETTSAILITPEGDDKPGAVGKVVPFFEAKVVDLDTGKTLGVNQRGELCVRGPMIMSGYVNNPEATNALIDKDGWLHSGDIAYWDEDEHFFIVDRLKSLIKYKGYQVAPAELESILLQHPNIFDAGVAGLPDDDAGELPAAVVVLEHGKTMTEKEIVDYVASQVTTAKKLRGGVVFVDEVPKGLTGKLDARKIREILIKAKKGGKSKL
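Purified P. pyralis luciferase (10nM final) with 10uM D-luciferin and 10uM ATP (Km levels) in 50mM Tris acetate pH 7.5, 10mM Mg acetate, 0.01% Tween-20, 0.05% BSA; qHTS 6-point titration, ~60 µM downward; luminescence read.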
ELG1 repair inh: ELG1-dependent DNA repair inhibition; hit rate 2.3% among 330,000; AID 504467; Potency, µM (highest dose often 46.1 µM), without a hit: at the highest dose activity change, negative = inhibition, most hits filed as inhibitors; HEK293T ELG1-luciferase reporter, luminescence, 16 h; DNA damage induced by 5-fluorouridine; note: % is set by controls: 0 for no effect and ±100 for the full control effect; nearly all actives have a fitted effect of over 55% in size
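Luminescence from the luciferase reporter, measured 30 min after ONE-Glo reagent at room temperature, was the read-out. Beforehand, 2,000 cells per well were exposed for 16 hr at 37 °C to 5-fluorouridine together with compound or vehicle.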
ELG1 genotox: inducers of genotoxicity in HEK293T ELG1-luciferase cells | HEK293T ELG1-luciferase reporter, luminescence, 16 h | Potency, µM (series often up to 46 µM), for the others: at the highest dose activity change, positive = activation, most hits filed as activators | hit rate 1.3% among 330,000 | AID 504466; note: % of control where 0% means no effect; nearly all actives have a fitted effect of over 60% in size
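HEK293T cells expressing luciferase-tagged ELG1 were treated with compound or DMSO for 16 hr at 37°C. Luciferase activity was then read after 30 min with ONE-Glo at room temperature; rising signal flags genetic stress.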
Rab9 prom act: activators of Rab9 promoter | Huh7 Rab9 promoter-luciferase reporter, luminescence, 24 h | Potency, µM (titrated, usually from 9.22 µM), for inactives: at the top dose activation, negative = inhibition, hits mostly activators | hit rate 2.8% among 320,000 | AID 485297; note: % of control where 0% means no effect; nearly all actives have a fitted effect of over 60% in size
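Luciferase signal after 10 min detection reagent at ambient indicates Rab9 promoter upregulation; stably transfected Huh7 cells were treated 24 h with compound in DMSO at 37 °C, 5% CO2.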
The depositor's hits bear a star; ? = inconclusive; . = not tested or not shown; [ ] = remark or other dose. Calls come from the whole dose curve; as a rule, active = well fitted curve in the direction sought with a large enough effect; inconclusive = small, poorly fitted or top-dose-only effect, or another doubt; inactive = no such curve, though single readings can be large; an effect the other way counts as inactive or inconclusive. Potency is the fitted concentration of half-maximal effect.

SMILES	NPC1 prom act	SMN2 splice up	FLuc modulator	ELG1 repair inh	ELG1 genotox	Rab9 prom act
Cc1ccc2[nH]c(=O)c(CN(CCCO)S(=O)(=O)c3cccc4nsnc34)cc2c1	-1.4%	-15.7%	4.1%	?	4.3%	-2.1%
COc1ccccc1C(=O)Nc1ccc2c(c1)nc(CCNC(=O)c1ccccc1)n2C	-19.0%	.	15.1µM*	?	-10.0%	1.7%
COc1ccc(NC(=S)N2CCC(C(O)(c3ccccc3)c3ccccc3)CC2)cc1	-4.1%	10.3%	1.2%	-26.7%	-2.9%	1.2%
COc1cccc2oc3ccc(C#CC4(N)CCCCC4)cc3c(=O)c12	?	.	6.01µM*	?	18.3µM*	?
Cc1c(NC(=O)c2ccc(S(=O)(=O)N3CCOCC3)cc2)c(=O)n(-c2ccccc2)n1C	-0.1%	.	-0.2%	9.0%	-0.5%	-5.7%
CCOc1ccc(Nc2c(S(=O)(=O)c3ccccc3)cnc3ccc(F)cc23)cc1	.	-19.8%	-12.9%	.	.	.
CCC(=O)N(C)CCc1cc2c(c(OC)c1/C=N/NC(=O)[C@H]1C[C@@H]1c1ccccc1)OCO2	-1.8%	.	7.8%	?	-2.0%	-3.7%
COc1ccc(Cl)cc1NC(=O)Cn1c(=O)n(Cc2ccco2)c(=O)c2cccnc21	.	-13.4%	3.4%	.	.	.
O=C(Nc1ccc2ccccc2c1)c1cn(-c2ccccc2)nc1-c1cccs1	-3.2%	-12.4%	6.01µM*	-10.5%	1.3%	24.7%
C[C@]12CCC(=O)C=C1CCC1C2C(O)C[C@]2(C)C1CC[C@]2(O)C(=O)COC(=O)CCC(=O)O (some centres undefined)	.	5.9%	.	.	.	.
CCCc1nc2oc(C(=O)c3ccccc3)c(N)c2c2c1COC(C)(C)C2	-1.8%	-20.3%	-1.4%	-11.5%	11.2%	0.8%
CCc1ccc(-c2nc(CSCC(=O)NCc3ccc(C)cc3)c(C)o2)cc1	.	-37.0%	19µM*	.	.	.
Nc1cccc(-c2nc3ccc(N)cc3s2)c1	?	12.6µM*	0.269µM*	?	?	?
Cc1ccc(NC(=O)c2ncc(Cl)c(Cl)c2Cl)cc1C	-3.4%	?	-15.0%	?	?	2.82µM*
Cn1cc(Br)c(C(=O)Nc2sc3c(c2C(N)=O)CCCC3)n1	7.5%	.	3.01µM*	?	10.8%	?
COc1cc(/C=C2/SC(=Nc3ccc(O)cc3)NC2=O)cc(OC)c1O	-21.3%	-4.0%	1.9%	15.7%	16.9%	15.4%
Cc1ccc(C(=O)N2CCC(N3CCN(Cc4ccc(F)cc4)C(=O)C3=O)CC2)cc1	.	.	-4.8%	.	.	.
N#Cc1ccsc1NC(=O)COc1ccc(-c2nnco2)cc1	?	?	15.1µM*	?	?	?
O=C(Nc1ccon1)c1ccc2c(c1)OCO2	27.3%	?	?	?	?	?
Cc1ccc(-n2ncc3c(NC4CCCCCC4)ncnc32)cc1Cl	.	.	2.69µM*	.	.	.
Cc1cc(Nc2ccc(C)c(Cl)c2)nc(N2CCOCC2)n1	21.9%	.	-11.8%	20.6µM*	1.3%	10.2%
CN(C)c1ccc(-c2nc3cnccn3c2Nc2ccc3c(c2)OCCO3)cc1	?	.	10.7µM*	?	17.6%	?
CCCc1c(C)c2ccc(OCC(C)=O)cc2oc1=O	?	22.6%	?	?	?	?
COc1ccc(CCNC(=O)COc2ccccc2[N+](=O)[O-])cc1OC	-0.6%	.	-1.1%	-17.7%	-1.9%	-0.9%
O=C(c1ccc2nc(N3CCCCC3)sc2c1)N1CCN(c2ccccn2)CC1	11.0%	-1.5%	-14.4%	?	-0.3%	19.7%
SMILES	NPC1 prom act	SMN2 splice up	FLuc modulator	ELG1 repair inh	ELG1 genotox	Rab9 prom act
COc1ccc(NC(=O)c2ccc3c(c2)OCO3)cc1[N+](=O)[O-]	2.82µM*	?	?	?	?	3.16µM*
O=c1oc2ccccc2cc1-c1csc(NN=C2CCCC2)n1	8.5%	-1.0%[1.84 µM]	-13.4%	?	3.5%	15.5%
Nc1ccc(Br)c2cccnc12	-2.9%	.	-2.2%	0.4%	3.0%	-4.8%
COc1cccc(-c2c(C(=O)N/N=C(\C)c3cccs3)nnn2-c2nonc2N)c1	-4.0%	.	4.5%	-8.6%	-4.0%	-1.3%
CN(CC(=O)Nc1ccc(Cl)cc1)c1ccc(S(=O)(=O)N2CCCCC2)cc1[N+](=O)[O-]	-0.8%	-32.1%	3.1%	18.4µM*	-9.5%	0.8%
CCN(CC)c1ccc(/C=C(/C#N)c2nc3ccc(C)cc3[nH]2)c(OC(C)C)c1	-2.0%	-1.2%	5.36µM*	?	-5.3%	-2.5%
C[C@H](CO)N1C[C@H](C)[C@@H](CN(C)C(=O)Nc2ccc(F)cc2)Oc2ccc(NS(C)(=O)=O)cc2C1=O	.	.	.	10.0%	7.0%	.
Cc1ccc(NC(=S)NCCC2=CCCCC2)cc1	?	20µM*	?	?	17.0%	3.55µM*
Nc1nc2ccccc2n1C(=O)CCc1ccccc1	?	10µM*	?	?	2.31µM*	?
COC(=O)c1ccc(C(/C=C/[C@@H](C)C(=O)NCCc2c[nH]c3ccccc23)NC(=O)OCc2ccccc2)cc1 (some centres undefined)	.	0.5%	.	.	.	.
O=C(Nc1ccon1)c1ccc(OC2CCCC2)cc1	2.51µM*	17.8µM*	3.01µM*	?	?	2µM*
O=C(OCC(=O)N1CCCC1)c1cc(F)c(F)cc1Cl	-0.2%	.	4.1%	14.9%	-5.1%	0.7%
COc1ccc(/C=C2\C(=O)OCc3cc(OC)c(OC)cc32)cc1OC	2.5%	11.8%	13.5µM*	1.4%	18.1%	-11.6%
Cc1ccc(Sc2ccc(N3CCCC(C(=O)Nc4ccc(Br)cc4)C3)nn2)cc1 (centres undefined)	.	8.0%	?	.	.	.
CC(=O)Nc1cccc(/C(C)=N/NS(=O)(=O)c2ccc(C)cc2)c1	-0.4%	13.9%	-6.1%	0.0%	2.4%	-4.5%
O=C(Nc1nccs1)c1ccc(COc2c(F)c(F)cc(F)c2F)o1	23.8%	.	0.4%	?	7.0%	1.6%
CCC(Sc1nnc(-c2ccco2)n1C)C(=O)Nc1nnc(C)s1 (centres undefined)	-2.7%	.	-1.0%	4.8%	2.6%	-6.7%
Cc1cc(C)cc(-c2nc(-c3ccncc3)no2)c1	?	-18.1%	10.7µM*	?	20.6µM*	?
O=C(Nc1ccccc1)C1=C[C@H](c2ccc3c(c2)OCO3)C[C@H](OCCCCO)O1	11.4%	.	15.1µM*	10.9%	16.9%	29.9%
Cc1cccc(NC(=O)COc2cccc3c(=O)n(C)ccc23)c1C	.	.	2.8%	.	.	.
Cc1cc(NC(=O)c2ccccc2Cl)no1	?	?	15.1µM*	?	?	3.98µM*
NC(=O)c1ccccc1N/C=C/C(=O)c1ccccc1	0.562µM*	7.08µM*	0.849µM*	?	0.92µM*	0.562µM*
